Compounds with a hit are over-represented: about 32% of the library has one in this group of screens.
CYP2C19 inhib: blocks human cytochrome P450 2C19. actives 21% (n = 96,000). AID 778. CYP2C19 Supersomes, luciferin-H EGE luminescence, 30 min. inhibition, % at 5 µM. P33261;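 active = CYP2C19 inhibition above a set limit at 5 µM in the primary screen, cut at about 50% in these data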;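 also: plate controls were negative control wells for no effect and 2.5 mM tranylcypromine positive control for full effect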
CYP2C9 inhib: inhibitors of human CYP2C9 | P11712 | CYP2C9 Supersomes, luciferin-H conversion, luminescence | inhibition, % at 5 µM | actives 20% (n = 96,000);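 active = blocking of liver enzyme CYP2C9 beyond about 50% at 5 µM, limit read from the data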
Target sequence (P11712 whole entry, looked up): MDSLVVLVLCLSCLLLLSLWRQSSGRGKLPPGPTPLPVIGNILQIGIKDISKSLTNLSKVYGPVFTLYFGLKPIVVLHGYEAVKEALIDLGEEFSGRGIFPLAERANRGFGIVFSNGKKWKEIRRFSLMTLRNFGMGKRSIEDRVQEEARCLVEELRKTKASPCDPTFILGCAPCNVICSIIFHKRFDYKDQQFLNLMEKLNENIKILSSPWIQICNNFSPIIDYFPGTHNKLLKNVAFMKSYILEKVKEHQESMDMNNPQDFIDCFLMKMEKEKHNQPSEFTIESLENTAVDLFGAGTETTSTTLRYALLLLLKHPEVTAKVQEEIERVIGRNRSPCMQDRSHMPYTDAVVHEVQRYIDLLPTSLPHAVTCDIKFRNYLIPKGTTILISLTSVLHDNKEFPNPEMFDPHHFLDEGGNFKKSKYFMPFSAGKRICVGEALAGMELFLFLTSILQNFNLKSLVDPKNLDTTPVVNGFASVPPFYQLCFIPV
CYP2C9 act: increases human cytochrome P450 2C9 activity; actives 1.4% (n = 96,000); activation factor at 5 µM; AID 1024; recombinant CYP2C9, luciferin-H conversion, luminescence; stronger effect = higher value; factor 1 = untreated enzyme, 0 = blocked;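 active = activation factor of 2 or more for CYP2C9 at a 5 µM dose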;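 also: 0 = sulfaphenazole-blocked wells and 1 = vehicle-only wells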
PostGolgi yeast: growth inhibition of a yeast mutant, post-Golgi transport screen; post-Golgi transport phenotypic cell assay; inhibition, % at 10 µM; actives 0.9% (n = 98,000);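 also: yeast cells grown in 1536-well plates; yeast grown about 18 h at 30C before absorbance read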
PostGolgi ctrl: inhibits growth of the yeast control strain; efflux-deficient yeast background strain, growth absorbance A615, 16 h; inhibition, % at 10 µM; actives 5% (n = 98,000)
CYP2C19 act: increases human CYP2C19 enzyme activity | recombinant CYP2C19, luciferin-H EGE luminescence; stronger effect = higher value; 0 = fully inhibited enzyme, 1 = untreated enzyme | activation factor at 5 µM | 96,000 tested, under 10 active | AID 1025;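 active = activation factor of at least 2 at 5 µM in the primary screen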;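 also: 0 = wells with 2.5 mM tranylcypromine and 1 = vehicle-only wells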
Numbers without * were called inactive. Rule as the data show it, unless noted: active = inhibition above about 30%; inactive = the rest.

`O=C(c1ccc(CNc2c(N3CCOCC3)c(=O)c2=O)cc1)N1CC=C(c2ccccc2)CC1` gave CYP2C19 inhib 43, CYP2C9 inhib 59*, CYP2C9 act 0.4, PostGolgi yeast 15, PostGolgi ctrl -2 and CYP2C19 act 0.6.
`COc1ccc(S(=O)(=O)NCCC(C)C)cc1OC` gave CYP2C19 inhib 96*, CYP2C9 inhib -237, CYP2C9 act 3.4*, PostGolgi yeast -1, PostGolgi ctrl 0 and CYP2C19 act 0.
For O=C(c1ccco1)N(Cc1ccco1)c1ccc(O)cc1 the results were CYP2C19 inhib 36, CYP2C9 inhib 54*, CYP2C9 act 0.5, PostGolgi yeast 6, PostGolgi ctrl 0 and CYP2C19 act 0.6.
`c1ccc2c(c1)nnn2Cc1nnc2sc(-c3ccncc3)nn12` gave CYP2C19 inhib 78*, CYP2C9 inhib 57*, CYP2C9 act 0.4, PostGolgi yeast -5, PostGolgi ctrl 2 and CYP2C19 act 0.2.
Screening O=C(CSc1nnc(CNc2ccccc2)o1)N1CCCc2ccccc21 returned CYP2C19 inhib 26, CYP2C9 inhib 25, CYP2C9 act 0.7, PostGolgi yeast 9, PostGolgi ctrl -5 and CYP2C19 act 0.7.
For COc1cccc(C(=O)Nc2cccc(-c3nnc(-c4ccco4)o3)c2)c1 the results were CYP2C19 inhib 77*, CYP2C9 inhib 70*, CYP2C9 act 0.3, PostGolgi yeast 4, PostGolgi ctrl 12 and CYP2C19 act 0.2.
Screening O=C(NCc1ccco1)c1cccn2c(=O)c3cc4ccccc4cc3nc12 returned CYP2C19 inhib 11, CYP2C9 inhib 42, CYP2C9 act 0.6, PostGolgi yeast -15, PostGolgi ctrl 12 and CYP2C19 act 0.9.
O=C(CN1CCOCC1)Nc1cccc(Cl)c1Cl was read as CYP2C19 inhib 78*, CYP2C9 inhib -30, CYP2C9 act 1.3, PostGolgi yeast 4, PostGolgi ctrl 2 and CYP2C19 act 0.2.
For O=S(=O)(Cc1cnc(Cl)s1)c1ccccc1 the results were CYP2C19 inhib 47, CYP2C9 inhib 7, CYP2C9 act 0.9, PostGolgi yeast 28, PostGolgi ctrl 1 and CYP2C19 act 0.5.
Screening CCOC(=O)c1ccc2nc(C)c3c(c2c1)OC(C)C3 (stereo not drawn) returned CYP2C19 inhib 13, CYP2C9 inhib 12, CYP2C9 act 0.9, PostGolgi yeast -5, PostGolgi ctrl 8 and CYP2C19 act 0.9.
Cn1c(C(=O)OC(C(=O)NCc2ccco2)c2ccncc2)cc2sccc21 (stereo not drawn) was read as CYP2C19 inhib 98*, CYP2C9 inhib 90*, CYP2C9 act 0.1, PostGolgi yeast -2, PostGolgi ctrl -12 and CYP2C19 act 0.
For CCOC(=O)Cn1c(=O)sc2ccccc21 the results were CYP2C19 inhib 47, CYP2C9 inhib 4, CYP2C9 act 1, PostGolgi yeast 4, PostGolgi ctrl 0 and CYP2C19 act 0.5.
COc1cc2c(cc1OC)-c1cc(OCCN3CCOCC3)nc(=O)n1CC2 was read as CYP2C19 inhib 1, CYP2C9 inhib -2, CYP2C9 act 1, PostGolgi yeast 15, PostGolgi ctrl 12 and CYP2C19 act 1.
CC1CCN(c2nc(-c3ccccc3)c(C#N)c(=O)[nH]2)CC1 was read as CYP2C19 inhib 1, CYP2C9 inhib 6, CYP2C9 act 0.9, PostGolgi yeast -5, PostGolgi ctrl 0 and CYP2C19 act 1.
Cc1ccccc1Nc1nnc(SCC(=O)NC(=O)NCc2ccco2)s1 was read as CYP2C19 inhib 40, CYP2C9 inhib 45, CYP2C9 act 0.5, PostGolgi yeast -2, PostGolgi ctrl 3 and CYP2C19 act 0.6.
`S=c1[nH]ncn1/N=C/c1ccccn1` gave CYP2C19 inhib 3, CYP2C9 inhib 36, CYP2C9 act 0.6, PostGolgi yeast 3, PostGolgi ctrl 9 and CYP2C19 act 1.
N#Cc1cc2c(=O)n3ccccc3nc2n(CCCN2CCOCC2)c1=O was read as CYP2C19 inhib 69*, CYP2C9 inhib 41, CYP2C9 act 0.6, PostGolgi yeast 3, PostGolgi ctrl 5 and CYP2C19 act 0.3.
O=C(CSc1nc(N2CCCCC2)nc(N2CCCCC2)n1)N1CCN(c2ccccc2)CC1 was read as CYP2C19 inhib 77*, CYP2C9 inhib 83*, CYP2C9 act 0.2 and CYP2C19 act 0.2.
Screening Cc1ccc(SCC(=O)Nc2cccc(-c3nnc(-c4ccco4)o3)c2)cc1 returned CYP2C19 inhib 23, CYP2C9 inhib 91*, CYP2C9 act 0.1, PostGolgi yeast 29, PostGolgi ctrl 1 and CYP2C19 act 0.8.
Screening CC(C)NC(=O)N(O)C1N(Cc2ccc3c(c2)OCO3)C(=S)SC1(C)C (stereo not drawn) returned CYP2C19 inhib 98*, CYP2C9 inhib 94*, CYP2C9 act 0.1, PostGolgi yeast -6, PostGolgi ctrl 1 and CYP2C19 act 0.
`Cc1ccc2nc(NCCCO)nc(-c3ccccc3)c2c1` gave CYP2C19 inhib 6, CYP2C9 inhib 12, CYP2C9 act 0.9, PostGolgi yeast -3, PostGolgi ctrl 25 and CYP2C19 act 0.9.
For CC(=O)c1cccc(NS(=O)(=O)N2CCCCC2)c1 the results were CYP2C19 inhib 60*, CYP2C9 inhib 22, CYP2C9 act 0.8, PostGolgi yeast -8, PostGolgi ctrl 5 and CYP2C19 act 0.4.
For COc1ccc(Nc2nc3c(c(=O)n(C)c(=O)n3C)n2CCO)cc1 the results were CYP2C19 inhib 3, CYP2C9 inhib 59*, CYP2C9 act 0.4, PostGolgi yeast -3, PostGolgi ctrl 3 and CYP2C19 act 1.
c1ccc(Cn2nnc3c(NCC4CCCO4)ncnc32)cc1 (stereo not drawn) was read as CYP2C19 inhib 33, CYP2C9 inhib -138, CYP2C9 act 2.4*, PostGolgi yeast 0, PostGolgi ctrl 21 and CYP2C19 act 0.7.
For C=CCOc1ccc(CN(C)CC(=O)N(CC(C)C)c2c(N)n(CC(C)C)c(=O)[nH]c2=O)cc1 the results were CYP2C19 inhib 18, CYP2C9 inhib 18, CYP2C9 act 0.8, PostGolgi yeast 0, PostGolgi ctrl 1 and CYP2C19 act 0.8.
Cc1cc(C(=O)CSc2nnnn2-c2ccccc2)c(C)n1CCc1ccccc1 was read as CYP2C19 inhib 50*, CYP2C9 inhib -6, CYP2C9 act 1.1, PostGolgi yeast -5, PostGolgi ctrl 5 and CYP2C19 act 0.5.
For CCN(CC)S(=O)(=O)c1ccc2oc(C(=O)NCc3ccc(C)cc3)c(C)c2c1 the results were CYP2C19 inhib 42, CYP2C9 inhib 51*, CYP2C9 act 0.5, PostGolgi yeast -7, PostGolgi ctrl 23 and CYP2C19 act 0.6.
`Cc1ccc(C2CC(c3ccc(F)cc3)Nc3nc(N)nn32)cc1` (stereo not drawn) gave CYP2C19 inhib 28, CYP2C9 inhib -16, CYP2C9 act 1.2, PostGolgi yeast 2, PostGolgi ctrl 8 and CYP2C19 act 0.7.
